# Measured values reported in PubChem BioAssay.
# Key:
# [1] = tested on: Human papillomavirus type 1a protein E7 (residues 44-93); test: small molecules binding HPV E7 44-93 – biochemical, small-molecule microarray, residues 44-93, 635 nm fluorescence, primary screen (AID 1108); conditions: fluorescence 635 nm, higher = more signal;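 further: E7 fragment applied at 1 µg/mL in TBST for 1 h at 4 C; score combines spot fluorescence with its signal to noise ratio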
# [2] = hepatitis C replication reporter changes, two-sided – Huh7 cells, luciferase reporter, HCV replication inhibitor project, primary screen (AID 1109); conditions: Huh7 HCV replicon luciferase reporter, 48 h; higher = more signal;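 further: huh7 hepatoma cells harbouring a luciferase neomycin HCV replicon reporter; luciferase luminescence as measure of HCV replicon replication; test concentration not given here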
# [3] = biological target: Left-right determination factor 2 (Homo sapiens) (UniProt O00292); test: small molecules binding LEFTY2 protein – biochemical, small-molecule microarray, 635 nm fluorescence scan, primary screen (AID 1110); conditions: higher = more signal
# Sequence of Left-right determination factor 2 (Homo sapiens) (O00292 whole entry, looked up): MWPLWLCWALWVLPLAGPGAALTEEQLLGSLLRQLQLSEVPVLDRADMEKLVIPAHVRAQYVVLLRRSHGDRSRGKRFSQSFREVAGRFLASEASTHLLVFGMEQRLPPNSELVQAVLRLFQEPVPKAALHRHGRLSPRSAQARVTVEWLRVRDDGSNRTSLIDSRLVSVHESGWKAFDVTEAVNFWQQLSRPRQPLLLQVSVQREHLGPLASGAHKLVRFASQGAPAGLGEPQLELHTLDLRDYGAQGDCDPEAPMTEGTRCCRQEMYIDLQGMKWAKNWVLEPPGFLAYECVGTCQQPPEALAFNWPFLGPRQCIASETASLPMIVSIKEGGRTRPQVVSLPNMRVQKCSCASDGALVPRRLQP
# [4] = biological target: Calmodulin-1 (Homo sapiens) (UniProt P0DP23); test: small molecules binding calmodulin-1 with EGTA – biochemical, small-molecule microarray, Cy5-labelled CALM1, profiling panel (AID 1111); conditions: Cy5-CALM1 binding fluorescence, higher = more signal;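 further: labelled calmodulin applied in Tris saline Tween buffer holding calcium plus EGTA and DTT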
# [5] = biological target: Calmodulin-1 (Homo sapiens) (UniProt P0DP23); test: small molecules binding Ca-loaded calmodulin-1 – biochemical, small-molecule microarray, Cy5-labelled CALM1, plus calcium, artefact control for SMM control-protein annotation, profiling panel (AID 1112); conditions: Cy5-CALM1 binding fluorescence, higher = more signal;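 further: score merges spot fluorescence with signal to noise from triplicate slides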
# [6] = probe aWnt5a binding to arrayed compounds – biochemical, biotinylated probe, 635/667 nm fluorescence, primary screen (AID 1113); conditions: small-molecule microarray, higher = more signal;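 further: score merges 667 nm fluorescence intensity with signal-to-noise per printed feature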
# [7] = probe aShh binding to arrayed compounds – biochemical, biotinylated probe, 635/667 nm fluorescence, primary screen (AID 1114); conditions: small-molecule microarray, higher = more signal;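 further: probe is biotin-labelled aShh protein from a stem cell growth factor screen; measures binding of labelled protein to compounds printed on the slide; score merges feature fluorescence at 667 nm with signal-to-noise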
# [8] = probe aNog binding to arrayed compounds – biochemical, biotinylated probe, 635/667 nm fluorescence, primary screen (AID 1115); conditions: small-molecule microarray, higher = more signal;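 further: probe is biotinylated aNog protein used at 0.15 µg/mL for 1 h at 4 C; z-score combines 667 nm fluorescence of each spot with its signal to noise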
# [9] = biological target: Torsin-1A-interacting protein 1 (Homo sapiens) (UniProt Q5JTV8); test: compound microarray binding of lysate hLAP1 – cell lysate, small-molecule microarray, COS7 lysate, 635/667 nm fluorescence, primary screen (AID 1116); conditions: 635 nm fluorescence, higher = more signal
# Sequence of Torsin-1A-interacting protein 1 (Homo sapiens) (Q5JTV8 whole entry, looked up): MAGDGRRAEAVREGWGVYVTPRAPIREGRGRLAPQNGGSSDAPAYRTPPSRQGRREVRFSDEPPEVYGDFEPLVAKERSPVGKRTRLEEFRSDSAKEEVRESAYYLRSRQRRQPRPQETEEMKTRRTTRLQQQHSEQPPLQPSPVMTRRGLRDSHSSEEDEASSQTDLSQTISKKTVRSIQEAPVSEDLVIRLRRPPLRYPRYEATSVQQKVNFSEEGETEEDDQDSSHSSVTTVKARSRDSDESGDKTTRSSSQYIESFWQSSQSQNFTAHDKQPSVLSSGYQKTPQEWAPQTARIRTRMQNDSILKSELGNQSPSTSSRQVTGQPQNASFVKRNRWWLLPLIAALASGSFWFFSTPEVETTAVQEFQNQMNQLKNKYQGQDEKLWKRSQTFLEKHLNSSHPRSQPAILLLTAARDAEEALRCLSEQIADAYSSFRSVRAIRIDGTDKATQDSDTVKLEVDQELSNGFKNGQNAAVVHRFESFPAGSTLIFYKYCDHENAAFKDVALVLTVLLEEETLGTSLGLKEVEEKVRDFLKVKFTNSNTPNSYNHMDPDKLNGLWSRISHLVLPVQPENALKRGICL
# [10] = biological target: Alpha-bungarotoxin (Bungarus multicinctus) (UniProt P60615); test: compounds binding labelled alpha-BTX control protein – biochemical, small-molecule microarray, Alexa647 label, 635/667 nm fluorescence, artefact control for SMM control protein annotation, profiling panel (AID 1117); conditions: alpha-BTX-A647 binding fluorescence, higher = more signal
# Sequence of Alpha-bungarotoxin (Bungarus multicinctus) (P60615 whole entry, looked up): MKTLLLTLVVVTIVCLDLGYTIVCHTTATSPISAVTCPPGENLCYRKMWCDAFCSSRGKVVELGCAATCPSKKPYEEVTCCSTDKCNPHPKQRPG
SMILES,composite z-score [1],z-score [2],composite z-score [3],composite z-score [4],composite z-score [5],composite z-score [6],composite z-score [7],composite z-score [8],composite z-score [9],composite z-score [10]
COc1ccc(NN2C(C(O)c3ccc(OC)cc3)C=CC3C(=O)N(C4CCCCC4)C(=O)C32)cc1 (stereo not given),1.2,-1.02,0.318,0.566,-0.366,0.0357,0.191,0.571,0.53,1.08
CC(C)CNC(=O)[C@@H]1c2ccccc2C(=O)N(C2Cc3ccccc3C2)[C@H]1c1ccc(CO)cc1,1.11,-0.235,-0.325,-0.588,-0.616,-0.101,-0.185,0.325,0.691,-0.205
CN1C=C(C(=O)OCCS(C)(=O)=O)C(C(=O)OCCS(C)(=O)=O)=CC(CCCO)=CC1c1ccc(CN2CCCC2)cc1 (stereo not given),1.45,-1.36,0.595,0.693,-0.551,-0.0087,0.261,0.827,0.51,0.745
COCCOC(=O)N1C(=O)[C@@]2(c3cc(C#CC4(O)CCCCCC4)ccc31)[C@H](c1ccc(OCCO)cc1)N1[C@H](c3ccccc3)[C@H](c3ccccc3)OC(=O)[C@H]1[C@@H]2C(N)=O,0.448,-2.2,0.547,1.04,-0.111,-0.0472,0.199,0.53,1.73,1.9
CN(C)CCCC[C@@H]1NC(=O)[C@H]2C[C@@H](C(=O)NCc3ccc(F)cc3)[C@@H](c3ccc(O)cc3)N2C1=O,-0.247,0.206,1.15,-1.08,0.354,-0.0748,0.365,-0.273,1.03,2.5
CC#CCO[Si](C#CCCCCCC)(C(C)C)C(C)C,-0.321,0.158,-3.37,-0.626,1.01,-0.275,-0.304,-0.417,-0.438,0.0016
COc1ccc(CCNC(=O)[C@@]2(Sc3ccc(C)cc3)CC(=O)N(C(C)C)[C@@H]2c2ccc(CO)cc2)cc1,0.889,-0.887,-2.73,0.359,-0.242,-0.28,0.0121,-0.209,-1.16,-0.563
COC(=O)[C@H](Cc1ccc(O)cc1)N1CC2=CCCC=C[C@@H]2[C@H]1[C@H](O)Cc1ccccc1,-0.615,-0.798,0.45,-0.197,-0.757,-0.157,-0.138,-0.292,0.0548,0.0212
CC(c1ccccc1)C(O)C1C=CC2C(=O)N(c3ccccc3)C(=O)C2N1Nc1ccc(C#N)cc1 (stereo not given),1.41,-0.354,0.8,1.52,0.253,0.216,0.156,1.45,1.8,1.39
C=CC[C@@]12N=C(c3ccc(OCCCO)cc3)O[C@@H]1c1ccccc1N(Cc1ccccc1)C2=O,0.598,-2.27,0.657,0.792,0.355,0.127,-0.114,1.1,1.16,0.858
C=CC[C@@]1(C(=O)N(C)C)N=C(c2ccc(OCCCO)cc2)O[C@@H]1c1ccccc1,0.242,-0.624,0.191,0.401,0.621,0.233,0.246,-0.42,0.961,0.826
C=C(COC)/C(=C/C[C@H](OC(=O)c1ccncc1)c1cccc(OCCO)c1)c1cnc2ccccc2c1,-0.378,-1.56,0.791,0.697,-0.64,-0.0944,0.235,-0.145,0.756,3.02
CCCC[C@H]1OB(O)C[C@H]2C1=C(COC)C[C@H]1C(=O)C=CC(=O)[C@H]12,0.275,-1.33,0.594,-0.321,-0.728,-0.101,0.0062,-0.0344,-0.22,0.567
CC1CC/C=C\[C@H]2OC34C=CCN(c5ccc(Cl)cc5)C(=O)[C@H]3N(CCCO)C(=O)[C@]4(C)C2C(=O)O1 (stereo not given in full),-0.678,-1.07,-1.33,-0.484,0.456,-0.124,-0.0553,-0.0211,-1.06,-0.859
O=C(NCC(F)(F)F)[C@@H]1c2ccccc2C(=O)N(CC23CC4CC(CC(C4)C2)C3)[C@H]1c1ccc(CO)cc1,1.02,-1.83,0.355,0.579,-0.715,-0.0398,0.136,-0.222,0.613,-0.523
COCCOC(=O)N1C(=O)[C@@]2(c3cc(C#Cc4ccc(OC)cc4)ccc31)[C@H](c1ccc(OCCO)cc1)N1[C@H](c3ccccc3)[C@H](c3ccccc3)OC(=O)[C@H]1[C@@H]2C(=O)N1CCCCCCC1,1.35,-0.891,0.954,2.27,1.21,0.777,2.23,3.67,3.66,1.99
CN(C)CCCC[C@@H]1NC(=O)[C@H]2C[C@@H](C(=O)O)[C@@H](c3cccc(OCCO)c3)N2C1=O,-0.226,4.23,0.494,-0.526,0.16,0.0495,0.0611,0.25,0.633,1.47

SMILES,composite z-score [1],z-score [2],composite z-score [3],composite z-score [4],composite z-score [5],composite z-score [6],composite z-score [7],composite z-score [8],composite z-score [9],composite z-score [10]
C=CCC(OC(C)=O)[C@@H]1[C@@H](N(Cc2cc3ccccc3o2)C(=O)c2ccc(-c3ccccc3)cc2)c2cc(OCCCO)ccc2N1C(=O)c1ccc2ccccc2n1 (stereo not given in full),0.061,0.104,0.163,-0.12,0.898,0.107,-0.124,-0.961,0.554,0.113
CN(C)C(=O)[C@]1(Cc2ccccc2CN=[N+]=[N-])N=C(c2ccc(OCCCO)cc2)O[C@@H]1c1ccccc1N=[N+]=[N-],1.44,-1.6,-0.472,1.71,0.422,-0.0161,0.0639,0.526,0.609,1.14
COCCOC(=O)N1C(=O)[C@@]2(c3cc(C#CCC(C(=O)OC)C(=O)OC)ccc31)[C@H](C(=O)N1CCc3cc(OC)c(OC)cc3C1)[C@H]1C(=O)O[C@H](c3ccccc3)[C@H](c3ccccc3)N1[C@@H]2c1ccc(O)cc1,1.4,-0.649,1.17,0.442,-0.406,0.0718,0.0326,-0.537,0.965,0.906
CCOC(=O)C[C@H]1[C@H](OC(=O)Cc2ccc3c(c2)OCO3)[C@@H](NC(=O)c2ccccc2)c2cc(OCCCO)ccc2N1C(=O)Cc1ccc(OC)cc1,0.334,-1.53,-0.113,1.04,0.188,-0.0545,-0.0626,-0.196,0.435,0.774
COC(=O)[C@@]1(Cc2ccc(OC)cc2)[C@H]2c3cc(C(=O)N4CCCC4)n(CCc4ccc(OC)c(Br)c4)c3C[C@H]2CN1C(=O)c1ccccc1,-0.027,0.0171,-0.38,2.19,0.967,-0.0519,0.865,2.37,2.06,-0.123
C#CCN=C(N)N,0.69,-0.613,1.11,-0.617,-0.736,-0.131,-0.0813,-0.226,0.622,0.0757
CCCCN1CC=CC23O[C@@H]4C=CCOC(=O)[C@@H]4[C@H]2C(=O)N(CCO)[C@@H]3C1=O (stereo not given in full),-0.718,0.407,-2.32,-0.483,0.856,-0.119,0.0893,0.643,-0.401,-1.48
C/C=C/CN(C(=O)C#Cc1ccccc1)[C@H](CO[Si](C)(C)C(C)(C)C)c1ccccc1,0.0833,-0.944,-0.594,-0.855,-1.76,-0.286,-0.372,-0.338,-0.721,-2.16
Cc1c(-c2ccc(-c3ccc(Cl)c(Cl)c3)o2)nc(-c2ccccc2)c2c1CO[Si]2(C(C)C)C(C)C,0.296,-0.403,-0.487,-0.179,-0.0727,-0.113,0.0326,-0.103,0.125,-0.0982
CO[C@H]1O[C@H](CO)[C@@H](OC(=O)Nc2ccc3c(c2)OCO3)[C@@H]2OC(=O)[C@@H](Cc3ccccc3)C/C=C/C[C@H](Cc3ccccc3)C(=O)O[C@@H]12,1.37,-2.54,0.0694,0.929,-0.728,0.0533,0.149,1.09,0.0909,0.732
CN(C)CCCC[C@@H]1NC(=O)[C@@H]2C[C@H](C(=O)NCCCCCCNC(=O)CS)[C@H](c3cccc(OCCO)c3)N2C1=O,-0.275,-0.149,0.0929,-0.172,-0.221,-0.0478,-0.209,-0.103,0.947,0.0727
C=CCC(OC(C)=O)[C@@H]1[C@@H](N(Cc2ccc(-c3ccccc3)cc2)C(=O)c2ccc(C)cc2)c2cc(OCCCO)ccc2N1C(=O)c1ccc2ccccc2c1 (stereo not given in full),-0.129,-0.33,-0.103,0.0626,0.235,-0.0222,-0.17,-0.448,0.202,0.408
CCCCCCc1nc(-c2ccc(OC)nc2)cc2c1[Si](C(C)C)(C(C)C)OC2,-0.611,1.09,-0.147,-0.464,0.0559,-0.0643,-0.262,-0.0965,-0.346,0.502
COc1ccc([Si](C)(C)[C@@H]2[C@@H](CCO)O[C@]3(C(=O)N(Cc4ccccc4)c4ccc(N5C(=O)c6ccccc6Oc6ccccc65)cc43)[C@H]2C)cc1,-0.175,-4.15,-0.75,0.417,0.925,-0.208,-0.0605,-0.0541,-0.361,0.367
CCOC(=O)C[C@H]1[C@H](OC(=O)c2cc3ccccc3oc2=O)[C@@H](NC(=O)C2CCCCC2)c2cc(OCCCO)ccc2N1C(=O)Cc1ccc(OC)cc1,0.612,-0.938,0.304,0.126,-0.182,0.0633,0.42,0.23,0.404,0.25
C=CCC(OC(C)=O)[C@@H]1[C@@H](N(Cc2cc3ccccc3o2)C(=O)Cc2ccc(OC)cc2)c2cc(OCCCO)ccc2N1C(=O)Cc1ccc(OC)cc1 (stereo not given in full),-0.133,0.028,-0.0735,-0.211,0.158,-0.0981,-0.0626,-0.303,-0.0544,0.673
